According to PubChem BioAssay (NCI):
This is part of a sample that, as a whole, favours compounds with a hit. Of some 83,000 tested, about 20% had one in any assay.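 A percent growth of 40 corresponds to 60% growth inhibition; 0 means no net growth; -100 means all cells died. Active threshold: below 10.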 Unmarked numbers belong to inactive results. Active and inactive are the calls of the source.

Tests used:
Assay in all cases: NCI-60 one-dose screen, 48 h (100 = growth as untreated, 0 = no growth, -100 = all killed)
Conditions in all cases: 10 µM unless noted
[1] = system: NCI-H226 lung
[2] = system: NCI-H322M lung
[3] = system: HOP-62 NSCLC
[4] = system: NCI-H460 lung
[5] = system: HOP-92 NSCLC
[6] = system: NCI-H522 lung
[7] = system: A549/ATCC NSCLC
[8] = system: 786-0 renal
[9] = system: COLO 205 colon
[10] = system: DU-145 prostate
[11] = system: K-562 leukemia
[12] = system: MALME-3M melanoma
[13] = system: MDA-MB-231 breast
[14] = system: RXF 393 renal
[15] = system: SF-268 CNS
[16] = system: SF-295 CNS
[17] = system: SF-539 CNS
[18] = system: UACC-257 melanoma
[19] = system: M14 melanoma

SMILES	growth [1]	growth [2]	growth [3]	growth [4]	growth [5]	growth [6]	growth [7]	growth [8]	growth [9]	growth [10]	growth [11]	growth [12]	growth [13]	growth [14]	growth [15]	growth [16]	growth [17]	growth [18]	growth [19]
COC(=O)/C=C/c1cccc2c1C(=O)NC(C)(c1cc3cc4ccccc4cc3oc1=O)N2 (centres undefined)	30.5%	68%	33.7%	23.1%	47.1%	52.9%	26.9%	83.9%	53%	46.1%	46.7%	19.6%	28.5%	-0.792% (active)	42.8%	75.3%	44.7%	77.8%	55.9%
Cn1cc(-c2cc(N)n3nc(-c4cn(C)c5ccccc45)cc3n2)c2cc(Cl)ccc21	21.5%	-1.12% (active)	-52.1% (active)	-50.2% (active)	-58.2% (active)	-62.7% (active)	2.54% (active)	-86% (active)	-80.1% (active)	22%	1.57% (active)	-77% (active)	-45.4% (active)	-73.7% (active)	-46.4% (active)	-53.8% (active)	-69.3% (active)	-59.9% (active)	-78.3% (active)
COc1ccc2c(c1)c(-c1cc(N)n3nc(-c4cn(C)c5ccccc45)cc3n1)cn2C	-44% (active)	-42.2% (active)	-59.6% (active)	-44.5% (active)	-75.2% (active)	-64.4% (active)	-44.6% (active)	-88.3% (active)	-83% (active)	-58% (active)	2.2% (active)	-76.5% (active)	-53.8% (active)	-82.2% (active)	-56.5% (active)	-73.3% (active)	-87.6% (active)	-67.8% (active)	-83% (active)
C#CCOc1ccc(/C=N/Nc2nc(-c3ccc(Cl)cc3)cs2)cc1OC	56.3%	89.3%	84.7%	68%	48.8%	47.5%	64.4%	69.2%	54.7%	81.5%	26.2%	91.6%	77.1%	27.1%	73.8%	77.4%	70.6%	45.5%	61.1%
Cn1cc(-c2cc(N)n3nc(-c4cn(C)c5ccc(Cl)cc45)cc3n2)c2ccccc21	105%	103%	115%	115%	133%	100%	107%	88.4%	117%	111%	108%	104%	107%	115%	107%	97.2%	105%	102%	102%
O=C(c1ccccc1)C(c1c[nH]c2ccccc12)c1c[nH]c2ccccc12	41.7%	96.5%	83.5%	29.8%	76.7%	35.9%	70.2%	78.7%	58.5%	71.7%	10.3%	72.8%	57.5%	46.8%	60.3%	85.4%	85.4%	76.8%	61.1%
Cn1cc(NC(=O)c2cc(NC(=O)c3ccc(C#Cc4ccccc4)cc3)cn2C)cc1C(=O)NCCCN1CCOCC1	69.7%	81%	85.4%	-15.3% (active)	-11.5% (active)	-52.2% (active)	33.3%	-4.75% (active)	-78.7% (active)	56.4%	-41.5% (active)	-84.8% (active)	4.99% (active)	-4.28% (active)	63.2%	-81.9% (active)	-85.5% (active)	-28.8% (active)	-86.4% (active)
COc1cc2nc(SCc3ccccc3)n(-c3ccc(Cl)cc3)c(=O)c2cc1OC	-27.3% (active)	3.77% (active)	-69.2% (active)	-47.6% (active)	-30.2% (active)	-0.701% (active)	-50.6% (active)	-57.2% (active)	3.25% (active)	-10% (active)	2.35% (active)	-40.8% (active)	-6.51% (active)	-38.8% (active)	-12.9% (active)	-59.9% (active)	-83.6% (active)	38.3%	20.1%
Cn1cc(-c2nc(N)nnc2-c2c[nH]c3ccc(Br)cc23)c2cc(Br)cnc21	11.9%	37.8%	17.8%	-25% (active)	-6.93% (active)	-47.4% (active)	12.5%	-10.9% (active)	-85.3% (active)	14.2%	0.943% (active)	4.82% (active)	11.4%	-8.55% (active)	10.9%	11.4%	-9.44% (active)	47.3%	0.895% (active)
Nc1cccc(SCc2cc3ccccc3[nH]c2=O)c1	69.8%	73.3%	42.7%	20%	74.6%	43.6%	33.2%	47.3%	29%	58.7%	9.64% (active)	72%	57.2%	81.5%	47.7%	19.3%	59.9%	48.5%	20.5%
O=C(c1ccccc1)c1ccc2nc(-c3cccc(Cl)c3)[nH]c2c1	105%	105%	107%	111%	111%	101%	104%	100%	116%	115%	98.1%	111%	102%	115%	106%	116%	94.9%	100%	108%
COc1cc(-c2nc3ccc(C)cc3[nH]2)ccc1OCc1nnc(-c2ccc(Br)cc2)o1	57.5%	65.6%	48%	31.3%	18.8%	8.24% (active)	49.8%	-50.8% (active)	3.01% (active)	58.3%	3.01% (active)	45%	12.9%	25.2%	54.8%	-54.1% (active)	-82.7% (active)	-15.4% (active)	31.2%
COc1ccc(/C=C/c2nc3ccccc3n3c(-c4ccc(Cl)cc4)nnc23)cc1	95%	104%	96.8%	88.6%	69.5%	64.2%	90.4%	88.8%	92.4%	98.5%	72.4%	104%	91.7%	100%	79.4%	123%	90.8%	102%	102%
COC(OC)C1=C(C)OC(N)=C(C#N)C12C(=O)Nc1ccccc12 (centres undefined)	90.2%	98.3%	111%	97.2%	118%	6.48% (active)	114%	113%	102%	105%	82%	87.2%	102%	109%	104%	138%	100%	100%	94.9%
O=c1[nH]c2ccccc2cc1CSc1cccc(Nc2nccc(-c3ccc4ccccc4c3)n2)c1	80.7%	106%	95.3%	98.8%	117%	79%	83.6%	75.2%	102%	89.6%	64.3%	92%	95.6%	81.3%	98.1%	88%	98.3%	99.3%	86.7%
Cc1ccccc1[C@H]1C(C(=O)c2ccc(Cl)cc2)C2(N[C@@H]1c1ccccc1)C(=O)Nc1ccc(Cl)cc12 (some centres undefined)	-60.2% (active)	22.1%	-63.7% (active)	1.55% (active)	-44.4% (active)	-48.6% (active)	-29.2% (active)	-39.3% (active)	-75.7% (active)	5.12% (active)	-2.2% (active)	-33.3% (active)	-72.2% (active)	-67.7% (active)	29.3%	-22.5% (active)	-58.1% (active)	4.82% (active)	-78.4% (active)
